Reference: PubChem BioAssay AID1159580 (chemical genetic matrix, 2015)
Several values for one entry are separate records, joined by “and”; a condition that tells them apart may be missing. Equal values may be shown once. Screen size: about 5,500 compounds; about 2,000 (36%) were called active. Not shown: some 18% with an inconclusive outcome. Rule as the data show it: active = normalized growth mostly below about 0.91 (no sharp cut-off); inconclusive = no clear call, values can overlap the other calls; inactive = mostly above about 0.92. This is one part of the list.

Assay: chemical genetic growth profiling, strain panel (AID 1159580);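 also: tested at 20 µM; growth read once vehicle control cultures reached saturation at 30 °C; 1 = growth at the plate median or of vehicle wells; lower values mean less growth of the strain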
Conditions: growth OD
[1] = S. cerevisiae deletion strains, locus YHR030C, strain SLT2, active compounds read low
[2] = S. cerevisiae deletion strains, locus YHR079C, strain IRE1, active compounds read low
[3] = S. cerevisiae deletion strains, locus YJL095W, strain BCK1, active compounds read low
[4] = S. cerevisiae deletion strains, locus YJR066W, strain TOR1, active compounds read low
[5] = S. cerevisiae deletion strains, locus YLR113W, strain HOG1, active compounds read low
[6] = S. cerevisiae deletion strains, locus YNL183C, strain NPR1, active compounds read low
[7] = S. cerevisiae deletion strains, locus YOR231W, strain MKK1, active compounds read low
[8] = S. cerevisiae deletion strains, locus YPL256C, strain CLN2, active compounds read low

Measured: normalized growth

NC(N)=NC(N)=NCCc1ccccc1
inactive: [1] 0.956 | [2] 0.96 | [3] 0.961 | [4] 0.953 | [5] 0.965 | [6] 0.916 | [7] 0.975 | [8] 0.934

CC(C)N=C(N)N=C(N)Nc1ccc(Cl)cc1
inactive: S. cerevisiae deletion strains, locus YAL013W, strain DEP1, active compounds read low 1.02 | S. cerevisiae deletion strains, locus YBR021W, strain FUR4, active compounds read low 1.02 | S. cerevisiae deletion strains, locus YBR229C, strain ROT2, active compounds read low 1.01 | S. cerevisiae deletion strains, locus YCL029C, strain bik1, active compounds read low 1.02 | S. cerevisiae deletion strains, locus YDL035C, strain GPR1, active compounds read low 1.01 | S. cerevisiae deletion strains, locus YDL074C, strain BRE1, active compounds read low 1.02 | S. cerevisiae deletion strains, locus YDL101C, strain DUN1, active compounds read low 1.01 | S. cerevisiae deletion strains, locus YDL134C, strain PPH21, active compounds read low 1.01 | S. cerevisiae deletion strains, locus YDL185W, strain tfp1, active compounds read low 1.01 | S. cerevisiae deletion strains, locus YDL192W, strain arf1, active compounds read low 1.01 | S. cerevisiae deletion strains, locus YDR101C, strain arx1, active compounds read low 1.01 | S. cerevisiae deletion strains, locus YDR150W, strain NUM1, active compounds read low 1.02 | S. cerevisiae deletion strains, locus YDR162C, strain NBP2, active compounds read low 1.01 | S. cerevisiae deletion strains, locus YDR318W, strain mcm21, active compounds read low 1.02 | S. cerevisiae deletion strains, locus YDR388W, active compounds read low 1.02 | S. cerevisiae deletion strains, locus YDR502C, strain sam2, active compounds read low 1.01 | S. cerevisiae deletion strains, locus YEL061C, strain CIN8, active compounds read low 1 | S. cerevisiae deletion strains, locus YER110C, active compounds read low 1.02 | S. cerevisiae deletion strains, locus YER155C, strain BEM2, active compounds read low 1.01 | S. cerevisiae deletion strains, locus YER167W, strain BCK2, active compounds read low 1.02 | S. cerevisiae deletion strains, locus YGL078C, strain dbp3, active compounds read low 1.01 | S. cerevisiae deletion strains, locus YGL086W, strain mad1, active compounds read low 1.01 | S. cerevisiae deletion strains, locus YGL248W, strain PDE1, active compounds read low 1.02 | S. cerevisiae deletion strains, locus YGR078C, strain PAC10, active compounds read low 1.01 | S. cerevisiae deletion strains, locus YGR135W, strain pre9, active compounds read low 1 | S. cerevisiae deletion strains, locus YGR229C, strain SMI1, active compounds read low 1.01 | S. cerevisiae deletion strains, locus YGR252W, strain gcn5, active compounds read low 0.986 | [1] 1.01 and 1.03 | S. cerevisiae deletion strains, locus YHR079C, strain IRE1 (second series), active compounds read low 1.02 | [2] 1 | S. cerevisiae deletion strains, locus YHR094C, strain hxt1, active compounds read low 1.01 | S. cerevisiae deletion strains, locus YHR129C, strain ARP1, active compounds read low 1 | S. cerevisiae deletion strains, locus YHR200W, strain rpn10, active compounds read low 1.02 | S. cerevisiae deletion strains, locus YIL066C, strain RNR3, active compounds read low 1.01 | S. cerevisiae deletion strains, locus YIL073C, strain SPO22, active compounds read low 1.07 | S. cerevisiae deletion strains, locus YIL125W, strain kgd1, active compounds read low 1.01 | S. cerevisiae deletion strains, locus YIR030C, strain dcg1, active compounds read low 1.02 | [3] 1.02 and 0.993 | S. cerevisiae deletion strains, locus YJL134W, strain LCB3, active compounds read low 1.01 | S. cerevisiae deletion strains, locus YJL168C, strain set2, active compounds read low 1.02 | S. cerevisiae deletion strains, locus YJL187C, strain SWE1 (second series), active compounds read low 1.01 | S. cerevisiae deletion strains, locus YJR043C, strain POL32, active compounds read low 1.02 | [4] 0.987 | S. cerevisiae deletion strains, locus YJR075W, strain HOC1, active compounds read low 1.02 | S. cerevisiae deletion strains, locus YKL009W, strain mrt4, active compounds read low 1.01 | S. cerevisiae deletion strains, locus YKL068W, active compounds read low 1.01 | S. cerevisiae deletion strains, locus YKL085W, strain MDH1 (second series), active compounds read low 1.02 | S. cerevisiae deletion strains, locus YKL085W, strain MDH1, active compounds read low 1.02 | S. cerevisiae deletion strains, locus YKL190W, strain CNB1, active compounds read low 1.01 | S. cerevisiae deletion strains, locus YKR001C, strain vps1, active compounds read low 1.02 | S. cerevisiae deletion strains, locus YLR039C, strain RIC1, active compounds read low 1.05 | S. cerevisiae deletion strains, locus YLR058C, strain SHM2, active compounds read low 1.02 | S. cerevisiae deletion strains, locus YLR102C, strain apc9, active compounds read low 1.02 | [5] 0.951 | S. cerevisiae deletion strains, locus YLR262C, strain YPT6, active compounds read low 1.04 | S. cerevisiae deletion strains, locus YLR268W, strain sec22, active compounds read low 1.03 | S. cerevisiae deletion strains, locus YLR330W, strain CHS5, active compounds read low 1.01 | S. cerevisiae deletion strains, locus YLR342W, strain FKS1 (second series), active compounds read low 1.02 | S. cerevisiae deletion strains, locus YLR371W, strain rom2, active compounds read low 1.03 | S. cerevisiae deletion strains, locus YLR418C, strain cdc73, active compounds read low 1.02 | S. cerevisiae deletion strains, locus YML016C, strain PPZ1, active compounds read low 1.01 | S. cerevisiae deletion strains, locus YML032C, strain rad52, active compounds read low 1.02 | S. cerevisiae deletion strains, locus YML124C, strain tub3, active compounds read low 1.01 | S. cerevisiae deletion strains, locus YMR078C, strain ctf18, active compounds read low 1.02 | S. cerevisiae deletion strains, locus YMR223W, strain ubp8, active compounds read low 1.01 | S. cerevisiae deletion strains, locus YMR263W, strain SAP30, active compounds read low 1.01 | S. cerevisiae deletion strains, locus YMR307W, strain GAS1, active compounds read low 1.04 | S. cerevisiae deletion strains, locus YNL067W, strain RPL9B, active compounds read low 1.01 | S. cerevisiae deletion strains, locus YNL128W, strain TEP1, active compounds read low 1.01 | S. cerevisiae deletion strains, locus YNL153C, strain GIM3, active compounds read low 1.01 | [6] 0.968 | S. cerevisiae deletion strains, locus YNL233W, strain BNI4, active compounds read low 1.01 | S. cerevisiae deletion strains, locus YNL250W, strain rad50, active compounds read low 1.01 | S. cerevisiae deletion strains, locus YNL271C, strain bni1, active compounds read low 1.01 | S. cerevisiae deletion strains, locus YNL298W, strain CLA4, active compounds read low 1.01 | S. cerevisiae deletion strains, locus YNL307C, strain MCK1, active compounds read low 1.02 | S. cerevisiae deletion strains, locus YNL322C, strain KRE1, active compounds read low 1.01 | S. cerevisiae deletion strains, locus YNR052C, strain pop2, active compounds read low 1.01 | S. cerevisiae deletion strains, locus YOL006C, strain TOP1, active compounds read low 1.02 | S. cerevisiae deletion strains, locus YOL012C, strain htz1 1.92 | S. cerevisiae deletion strains, locus YOL147C, strain pex11, active compounds read low 1.01 | S. cerevisiae deletion strains, locus YOR061W, strain CKA2, active compounds read low 1.01 | S. cerevisiae deletion strains, locus YOR069W, strain VPS5, active compounds read low 1.01 | S. cerevisiae deletion strains, locus YOR136W, strain idh2, active compounds read low 1.02 | S. cerevisiae deletion strains, locus YOR144C, strain elg1, active compounds read low 1.02 | S. cerevisiae deletion strains, locus YOR184W, strain ser1, active compounds read low 1.01 | [7] 1.01 | S. cerevisiae deletion strains, locus YOR316C, strain cot1, active compounds read low 1.02 | S. cerevisiae deletion strains, locus YPL055C, strain LGE1, active compounds read low 1.03 | S. cerevisiae deletion strains, locus YPL241C, strain CIN2, active compounds read low 1.01 | [8] 1.04 | S. cerevisiae deletion strains, locus YPR119W, strain clb2, active compounds read low 1.01 | S. cerevisiae deletion strains, locus YPR141C, strain kar3, active compounds read low 1.02 | S. cerevisiae deletion strains, locus YPR163C, strain tif3, active compounds read low 1.02 | S. cerevisiae deletion strains, locus YPR167C, strain met16, active compounds read low 1.02 | S. cerevisiae deletion strains, strain wtn01, active compounds read low 1.01 | S. cerevisiae strains, strain wild type, active compounds read low 1.01
